In PubChem BioAssay (NCI):
This is part of a sample that, as a whole, favours compounds with a hit. Of some 83,000 tested, about 20% had one in any assay.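 Each cell line was grown in a 96-well plate and treated with one concentration of compound for 48 hours. Values below 10 were considered active.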 Activity calls are given as the source filed them.

Key:
Experiment in all cases: NCI-60 one-dose screen, 48 h (100 = growth as untreated, 0 = no growth, -100 = all killed)
Settings in all cases: 10 µM unless noted
MOLT-4 leukemia = tested on: MOLT-4 leukemia
SR leukemia = tested on: SR leukemia
RPMI-8226 leukemia = tested on: RPMI-8226 leukemia
OVCAR-8 ovarian = tested on: OVCAR-8 ovarian
OVCAR-5 ovarian = tested on: OVCAR-5 ovarian
OVCAR-4 ovarian = tested on: OVCAR-4 ovarian
SK-OV-3 ovarian = tested on: SK-OV-3 ovarian
IGROV1 ovarian = tested on: IGROV1 ovarian
OVCAR-3 ovarian = tested on: OVCAR-3 ovarian
HS 578T breast = tested on: HS 578T breast
NCI/ADR-RES ovarian = tested on: NCI/ADR-RES ovarian
BT-549 breast = tested on: BT-549 breast
MDA-MB-435 melanoma = tested on: MDA-MB-435 melanoma
SW-620 colon = tested on: SW-620 colon
MCF7 breast = tested on: MCF7 breast
HCT-116 colon = tested on: HCT-116 colon
HCC-2998 colon = tested on: HCC-2998 colon
KM12 colon = tested on: KM12 colon
T-47D breast = tested on: T-47D breast

Measured: growth

COc1cc(C=Nc2cccc(Br)c2)ccc1N(CCCl)CCCl
inactive: MOLT-4 leukemia 64.2% | SR leukemia 44.1% | RPMI-8226 leukemia 86.2% | OVCAR-8 ovarian 81.6% | OVCAR-5 ovarian 85.6% | OVCAR-4 ovarian 93.6% | SK-OV-3 ovarian 71.3% | IGROV1 ovarian 96.3% | OVCAR-3 ovarian 80.8% | HS 578T breast 150% | NCI/ADR-RES ovarian 80.7% | BT-549 breast 85.5% | MDA-MB-435 melanoma 103% | SW-620 colon 74.5% | MCF7 breast 66.6% | HCT-116 colon 87% | HCC-2998 colon 60.1% | KM12 colon 40.6%

COc1cc2c(cc1OCCCCCn1c(-c3ccco3)nc3ccccc31)N=C[C@@H]1CCCN1C2=O
inactive: RPMI-8226 leukemia 28% | OVCAR-8 ovarian 18.6% | OVCAR-4 ovarian 11.2% | SK-OV-3 ovarian 42.3% | OVCAR-3 ovarian 12.9% | HS 578T breast 14.7% | NCI/ADR-RES ovarian 11.2% | T-47D breast 27.8% | SW-620 colon 15% | HCT-116 colon 14.5%
active: MOLT-4 leukemia 6.41% | SR leukemia 0.702% | OVCAR-5 ovarian 7.02% | IGROV1 ovarian -59.8% | MDA-MB-435 melanoma -48.1% | HCC-2998 colon -22.3% | KM12 colon 2.44%

CCOP(=O)(Nc1ccc2c(c1)/C(=N/NC(N)=S)c1ccccc1-2)OCC
inactive: MOLT-4 leukemia 92% | SR leukemia 109% | RPMI-8226 leukemia 93.5% | OVCAR-8 ovarian 94.7% | OVCAR-5 ovarian 105% | OVCAR-4 ovarian 96.9% | SK-OV-3 ovarian 114% | IGROV1 ovarian 132% | OVCAR-3 ovarian 105% | HS 578T breast 82% | NCI/ADR-RES ovarian 100% | BT-549 breast 101% | MDA-MB-435 melanoma 107% | SW-620 colon 115% | MCF7 breast 69.6% | HCT-116 colon 103% | HCC-2998 colon 119% | KM12 colon 88.9%

COc1cc([C@@H]2c3cc4c(cc3[C@H](OC(C)=O)[C@H]3COC(=O)[C@H]23)OCO4)cc(OC)c1OC
inactive: MOLT-4 leukemia 16.7% | RPMI-8226 leukemia 23.4% | OVCAR-8 ovarian 21.1% | OVCAR-5 ovarian 56.4% | OVCAR-4 ovarian 41.3% | SK-OV-3 ovarian 39.3% | IGROV1 ovarian 21.2% | HS 578T breast 46.6% | BT-549 breast 31.5% | SW-620 colon 27.3% | MCF7 breast 14.9% | HCC-2998 colon 15% | KM12 colon 17.8%
active: SR leukemia 9.46% | OVCAR-3 ovarian 1.52% | NCI/ADR-RES ovarian 3.8% | MDA-MB-435 melanoma -8.58% | HCT-116 colon 7.01%

C=CCCCN=C=S
inactive: MOLT-4 leukemia 40.7% | SR leukemia 27% | RPMI-8226 leukemia 49% | OVCAR-8 ovarian 89.6% | OVCAR-5 ovarian 86.9% | OVCAR-4 ovarian 88.8% | SK-OV-3 ovarian 70.7% | IGROV1 ovarian 72% | OVCAR-3 ovarian 57.8% | HS 578T breast 98% | NCI/ADR-RES ovarian 87.2% | BT-549 breast 67.1% | MDA-MB-435 melanoma 61.2% | SW-620 colon 66.5% | MCF7 breast 40.5% | HCT-116 colon 44.7% | HCC-2998 colon 102% | KM12 colon 49.9%

COC(=O)CC[C@H](Cc1ccccc1)NC(=O)c1csc([C@@H](C[C@H](C(C)C)N(C)C(=O)[C@@H](NC(=O)[C@H]2CCCCN2C)C(C)C)OC(C)=O)n1
active: MOLT-4 leukemia 9.45% | OVCAR-3 ovarian -3.19% | BT-549 breast -22.4% | MDA-MB-435 melanoma 1.58%
inactive: SR leukemia 13.9% | RPMI-8226 leukemia 37.3% | OVCAR-8 ovarian 28.1% | OVCAR-5 ovarian 76.2% | OVCAR-4 ovarian 52.3% | SK-OV-3 ovarian 35.4% | IGROV1 ovarian 15.3% | HS 578T breast 38.2% | NCI/ADR-RES ovarian 30.4% | SW-620 colon 35.8% | MCF7 breast 17.1% | HCT-116 colon 20.8% | HCC-2998 colon 42.4% | KM12 colon 24.8%

COc1ccc2c(c1)c(C1(O)CC(CSC#N)OC1=O)cn2C(=O)c1ccc(Cl)cc1 (centres undefined)
inactive: MOLT-4 leukemia 93.2% | SR leukemia 84.8% | RPMI-8226 leukemia 91.9% | OVCAR-8 ovarian 98.8% | OVCAR-5 ovarian 99.4% | OVCAR-4 ovarian 101% | SK-OV-3 ovarian 109% | IGROV1 ovarian 77.2% | OVCAR-3 ovarian 108% | HS 578T breast 101% | NCI/ADR-RES ovarian 92.5% | BT-549 breast 97.6% | MDA-MB-435 melanoma 98.9% | SW-620 colon 105% | MCF7 breast 91.6% | HCT-116 colon 97% | HCC-2998 colon 95.1% | KM12 colon 97.7%

C=CCc1cc2c(cc1OCC)OCO2
inactive: MOLT-4 leukemia 113% | SR leukemia 126% | RPMI-8226 leukemia 112% | OVCAR-8 ovarian 103% | OVCAR-5 ovarian 95.7% | OVCAR-4 ovarian 108% | SK-OV-3 ovarian 80.3% | IGROV1 ovarian 121% | OVCAR-3 ovarian 107% | HS 578T breast 93.2% | NCI/ADR-RES ovarian 105% | BT-549 breast 82.6% | MDA-MB-435 melanoma 109% | SW-620 colon 102% | MCF7 breast 90.9% | HCT-116 colon 85.5% | HCC-2998 colon 93.8% | KM12 colon 104%

C[C@]12CC[C@@H]3c4ccc(Oc5nc(N6CC6)nc(N6CC6)n5)cc4CC[C@H]3[C@@H]1CCC2=O
inactive: OVCAR-8 ovarian 36.4% | OVCAR-5 ovarian 101% | OVCAR-4 ovarian 31.6% | SK-OV-3 ovarian 36.1% | IGROV1 ovarian 27.8% | OVCAR-3 ovarian 15.6% | HS 578T breast 45.4% | NCI/ADR-RES ovarian 41.2% | T-47D breast 33.7% | MDA-MB-435 melanoma 48.5% | SW-620 colon 25.1% | MCF7 breast 20.6% | HCT-116 colon 26.7% | HCC-2998 colon 37% | KM12 colon 50%
active: MOLT-4 leukemia -25.2% | SR leukemia -5.09% | RPMI-8226 leukemia 0.429%

COC(=O)CC12CC(NC(=O)c3csc([C@@H](C[C@H](C(C)C)N(C)C(=O)[C@@H](NC(=O)[C@H]4CCCCN4C)C(C)C)OC(C)=O)n3)(C1)C2
active: OVCAR-3 ovarian -34.3% | NCI/ADR-RES ovarian -24.1% | MDA-MB-435 melanoma -39.8% | HCT-116 colon 9.61%
inactive: MOLT-4 leukemia 16.5% | SR leukemia 20.1% | RPMI-8226 leukemia 24.4% | OVCAR-8 ovarian 30.5% | OVCAR-5 ovarian 42.9% | OVCAR-4 ovarian 56.1% | SK-OV-3 ovarian 18.4% | IGROV1 ovarian 26.3% | HS 578T breast 45% | T-47D breast 64.4% | SW-620 colon 29% | HCC-2998 colon 10.5% | KM12 colon 11.1%

CCCC[C@H](NC(=O)[C@H]1CCCCN1C)C(=O)N(C)[C@H](C[C@@H](OC(C)=O)c1nc(C(=O)N[C@@H](Cc2ccccc2)C[C@H](C)C(=O)OCC)cs1)C(C)C
active: SR leukemia 4.92% | SK-OV-3 ovarian -6.08% | OVCAR-3 ovarian 3.86% | NCI/ADR-RES ovarian 4.37% | MDA-MB-435 melanoma -6.84%
inactive: MOLT-4 leukemia 12.7% | RPMI-8226 leukemia 10.7% | OVCAR-8 ovarian 21% | OVCAR-5 ovarian 36.2% | OVCAR-4 ovarian 49.5% | IGROV1 ovarian 24.4% | HS 578T breast 12.1% | T-47D breast 38.6% | SW-620 colon 24.6% | HCC-2998 colon 14.5% | KM12 colon 13.1%

COc1ccc2c(c1)c(-c1nc(-c3c[nH]c4ncccc34)cs1)cn2CCN1CCOCC1
active: MCF7 breast 5.06%
inactive: MOLT-4 leukemia 45.7% | SR leukemia 45.5% | RPMI-8226 leukemia 22.3% | OVCAR-8 ovarian 37.9% | OVCAR-5 ovarian 82.9% | OVCAR-4 ovarian 28% | SK-OV-3 ovarian 67.9% | IGROV1 ovarian 27.7% | OVCAR-3 ovarian 59% | HS 578T breast 37.5% | NCI/ADR-RES ovarian 38.7% | BT-549 breast 50.6% | MDA-MB-435 melanoma 73% | SW-620 colon 75.5% | HCT-116 colon 52.5% | HCC-2998 colon 74.1% | KM12 colon 20.2%

COc1cc([N+](=O)[O-])c2nc(C)ccc2c1[N+](=O)[O-]
inactive: MOLT-4 leukemia 98.2% | SR leukemia 82.2% | RPMI-8226 leukemia 80.7% | OVCAR-8 ovarian 89.1% | OVCAR-5 ovarian 131% | OVCAR-4 ovarian 103% | SK-OV-3 ovarian 119% | IGROV1 ovarian 109% | OVCAR-3 ovarian 44.2% | HS 578T breast 106% | NCI/ADR-RES ovarian 105% | BT-549 breast 97.4% | MDA-MB-435 melanoma 71.3% | SW-620 colon 72.7% | MCF7 breast 69.1% | HCT-116 colon 63.5% | HCC-2998 colon 107% | KM12 colon 79.8%

CNC(=O)Oc1ccc2c(c1)OCO2
inactive: MOLT-4 leukemia 94.3% | SR leukemia 91.4% | RPMI-8226 leukemia 115% | OVCAR-8 ovarian 101% | OVCAR-5 ovarian 106% | OVCAR-4 ovarian 116% | SK-OV-3 ovarian 116% | IGROV1 ovarian 104% | OVCAR-3 ovarian 119% | HS 578T breast 109% | NCI/ADR-RES ovarian 109% | BT-549 breast 97.1% | MDA-MB-435 melanoma 103% | SW-620 colon 107% | MCF7 breast 95.7% | HCT-116 colon 111% | HCC-2998 colon 106% | KM12 colon 101%

O=C(N/N=C\c1ccc(N(CCCl)CCCl)cc1)c1cccc([N+](=O)[O-])c1
inactive: MOLT-4 leukemia 89.7% | SR leukemia 103% | RPMI-8226 leukemia 95.6% | OVCAR-8 ovarian 63.4% | OVCAR-5 ovarian 109% | OVCAR-4 ovarian 87% | SK-OV-3 ovarian 82.7% | IGROV1 ovarian 76.8% | OVCAR-3 ovarian 83.2% | HS 578T breast 64.2% | NCI/ADR-RES ovarian 88.1% | BT-549 breast 96% | MDA-MB-435 melanoma 105% | SW-620 colon 100% | MCF7 breast 79.9% | HCT-116 colon 97% | HCC-2998 colon 101% | KM12 colon 93.6%

COc1ccc(NC([Se])=NC23CC4CC(CC(C4)C2)C3)cc1
active: MOLT-4 leukemia 5.72% | SR leukemia 5.11% | RPMI-8226 leukemia -31.9% | OVCAR-8 ovarian -0.307% | OVCAR-5 ovarian -12.9% | OVCAR-4 ovarian 6.53% | SK-OV-3 ovarian -18.2% | IGROV1 ovarian 3.84% | OVCAR-3 ovarian -32.3% | HS 578T breast -5.52% | NCI/ADR-RES ovarian 1.9% | SW-620 colon 2.24% | HCT-116 colon 1.65% | KM12 colon 5.4%
inactive: BT-549 breast 11.3% | MDA-MB-435 melanoma 20% | MCF7 breast 11.4% | HCC-2998 colon 14.6%
